{"source": "the supplement of paper PMC3334620", "note": "In all, about 33,000 sequences were measured (“E-score (-0.5 to 0.5)”: median about -0.043, highest 2% from about 0.37 on). For the sample, the highest values were picked, then their nearest neighbours and some sequences at random."}
{"target": "T1, Upc2 (UniProt Q12151)", "T1 sequence": "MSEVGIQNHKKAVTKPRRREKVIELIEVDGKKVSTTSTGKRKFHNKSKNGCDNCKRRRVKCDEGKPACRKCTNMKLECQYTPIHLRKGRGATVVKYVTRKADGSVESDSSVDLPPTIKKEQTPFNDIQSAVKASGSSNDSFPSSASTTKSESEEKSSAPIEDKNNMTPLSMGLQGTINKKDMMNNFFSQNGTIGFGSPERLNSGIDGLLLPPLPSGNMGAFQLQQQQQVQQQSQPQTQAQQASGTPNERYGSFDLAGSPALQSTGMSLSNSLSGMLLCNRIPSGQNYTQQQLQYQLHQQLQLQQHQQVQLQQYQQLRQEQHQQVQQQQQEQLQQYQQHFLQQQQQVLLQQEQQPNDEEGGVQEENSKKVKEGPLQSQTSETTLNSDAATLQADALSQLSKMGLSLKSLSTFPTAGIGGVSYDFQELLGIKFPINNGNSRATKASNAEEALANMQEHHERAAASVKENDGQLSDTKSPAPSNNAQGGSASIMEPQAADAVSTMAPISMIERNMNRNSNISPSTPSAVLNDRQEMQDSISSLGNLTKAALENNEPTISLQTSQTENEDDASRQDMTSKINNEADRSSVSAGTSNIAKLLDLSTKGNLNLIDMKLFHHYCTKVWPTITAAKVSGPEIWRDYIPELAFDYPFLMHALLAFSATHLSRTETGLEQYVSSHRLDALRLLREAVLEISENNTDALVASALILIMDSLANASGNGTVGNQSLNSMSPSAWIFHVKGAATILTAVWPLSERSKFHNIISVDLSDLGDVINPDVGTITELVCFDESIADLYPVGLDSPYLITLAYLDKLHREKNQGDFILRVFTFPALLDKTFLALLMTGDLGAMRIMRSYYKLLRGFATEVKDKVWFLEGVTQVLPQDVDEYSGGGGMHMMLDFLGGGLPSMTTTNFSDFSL", "experiment": "PBM E-score (8-mer binding enrichment) (E-score (-0.5 to 0.5)); higher = stronger / more preferred TF binding", "conditions": "protein concentration: 200 nM; construct: GST-full length", "procedure": "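Universal 'all 10-mer' protein binding microarrays (Agilent AMADID 015681) probed with GST-tagged S. cerevisiae TFs (full-length or DBD) made by in vitro transcription/translation (PURExpress), about 100-200 nM. Bound TF was detected with fluorescent anti-GST. Each ungapped 8-mer (which stands for itself and its reverse complement) is scored by the PBM enrichment score (E-score), a modified Wilcoxon-Mann-Whitney statistic from -0.5 to +0.5, computed with the Universal PBM Analysis Suite. Scale: above 0.35 generally sequence-specific binding.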"}
{"sequence": "GCGTTTCC", "PBM E-score": 0.0493}
{"sequence": "CCGATGGA", "PBM E-score": 0.109}
{"sequence": "AGATTCTC", "PBM E-score": -0.0164}
{"sequence": "ACGAAACC", "PBM E-score": 0.267}
{"sequence": "ATTTTACG", "PBM E-score": 0.394}
{"sequence": "GGCCAACC", "PBM E-score": -0.0824}
{"sequence": "AACGAGTT", "PBM E-score": 0.399}
{"sequence": "CGCTGGAA", "PBM E-score": -0.186}
{"sequence": "GGGTCGGA", "PBM E-score": 0.0691}
{"sequence": "AGCTCGTG", "PBM E-score": 0.107}
{"sequence": "GCACCGTA", "PBM E-score": 0.371}
{"sequence": "GCTCGTAA", "PBM E-score": 0.456}
{"sequence": "AATACGCT", "PBM E-score": 0.212}
{"sequence": "AGTACGGA", "PBM E-score": 0.224}
{"sequence": "GCAATTAC", "PBM E-score": -0.0538}
{"sequence": "ACCCGCTG", "PBM E-score": -0.245}
{"sequence": "TAGTAAAA", "PBM E-score": 0.0664}
{"sequence": "ATAGTCTG", "PBM E-score": -0.124}
{"sequence": "AATACTAG", "PBM E-score": 0.00488}
{"sequence": "AGCGTTTC", "PBM E-score": 0.0667}
{"sequence": "CTCGTTAC", "PBM E-score": 0.36}
{"sequence": "CATATACG", "PBM E-score": 0.463}
{"sequence": "CAACGAAC", "PBM E-score": 0.257}
{"sequence": "AAGAGGCT", "PBM E-score": -0.257}
{"sequence": "CAATCGTA", "PBM E-score": 0.4}
{"sequence": "GAATCTAA", "PBM E-score": 0.111}
{"sequence": "ACAATGAT", "PBM E-score": -0.102}
{"sequence": "CCCTCGTC", "PBM E-score": 0.122}
{"sequence": "CCGTTCCG", "PBM E-score": 0.323}
{"sequence": "CGTAAAGA", "PBM E-score": 0.412}
{"sequence": "GAGAGTAC", "PBM E-score": 0.0133}
{"sequence": "AAACGGCT", "PBM E-score": 0.296}
{"sequence": "ACTCGACA", "PBM E-score": 0.0576}
{"sequence": "ATACGGAC", "PBM E-score": 0.394}
{"sequence": "GAGGTCAA", "PBM E-score": -0.0747}
{"sequence": "GTCGCTTA", "PBM E-score": 0.396}
{"sequence": "GTTTCGAA", "PBM E-score": 0.0998}
{"sequence": "AGTATACG", "PBM E-score": 0.455}
{"sequence": "ACACGGGA", "PBM E-score": -0.129}
{"sequence": "CTCGTTCC", "PBM E-score": 0.479}
{"sequence": "ACGTTCAT", "PBM E-score": 0.169}
{"sequence": "CTTCCACC", "PBM E-score": -0.173}
{"sequence": "AAGGAACG", "PBM E-score": 0.347}
{"sequence": "CACACACC", "PBM E-score": 0.0034}
{"sequence": "CTCACGAC", "PBM E-score": -0.146}
{"sequence": "CGGTACAA", "PBM E-score": 0.222}
{"sequence": "GCTACTCC", "PBM E-score": -0.242}
{"sequence": "TCCGTAGA", "PBM E-score": -0.0263}
{"sequence": "AGTGTACA", "PBM E-score": -0.0815}
{"sequence": "CGTTTGTC", "PBM E-score": 0.34}
{"sequence": "AAACATCG", "PBM E-score": -0.033}
{"sequence": "CAGTACGG", "PBM E-score": 0.257}
{"sequence": "CGTATCAC", "PBM E-score": 0.364}
{"sequence": "ATACGTAC", "PBM E-score": 0.339}
{"sequence": "AGTACAGA", "PBM E-score": -0.0613}
{"sequence": "ACGACGTG", "PBM E-score": 0.351}
{"sequence": "CATTTCGA", "PBM E-score": 0.0247}
{"sequence": "GTACGGTA", "PBM E-score": 0.365}
{"sequence": "CCTCGATA", "PBM E-score": -0.0083}
{"sequence": "CAACGATC", "PBM E-score": 0.11}
{"sequence": "GATGGGAA", "PBM E-score": -0.0309}
{"sequence": "ATACGAGG", "PBM E-score": 0.487}
{"sequence": "AGACGGGG", "PBM E-score": -0.147}
{"sequence": "GCAGTTAA", "PBM E-score": 0.0277}
{"sequence": "AGTAAAGC", "PBM E-score": -0.0204}
{"sequence": "GCGACGGA", "PBM E-score": 0.0438}
{"sequence": "AATCGTGC", "PBM E-score": 0.229}
{"sequence": "CACTGACG", "PBM E-score": -0.152}
{"sequence": "CCTGAGAA", "PBM E-score": -0.0858}
{"sequence": "AACCTCGC", "PBM E-score": 0.0636}
{"sequence": "ATCGTACA", "PBM E-score": 0.468}
{"sequence": "CGTAAAAA", "PBM E-score": 0.404}
{"sequence": "CCAGTGAC", "PBM E-score": -0.217}
{"sequence": "CAACGACC", "PBM E-score": 0.221}
{"sequence": "ACCTATAC", "PBM E-score": 0.382}
{"sequence": "CGTTTAAA", "PBM E-score": 0.47}
{"sequence": "AAACGAGT", "PBM E-score": 0.477}
{"sequence": "CGTTCAGC", "PBM E-score": 0.396}
{"sequence": "ACAAGCTC", "PBM E-score": -0.0437}
{"sequence": "ATATACGC", "PBM E-score": 0.387}
{"sequence": "CTATGGAA", "PBM E-score": -0.161}
{"sequence": "AGCGAGTA", "PBM E-score": 0.269}
{"sequence": "GCCGTTCA", "PBM E-score": 0.31}
{"sequence": "AAGATCGC", "PBM E-score": 0.148}
{"sequence": "CCTTGGAC", "PBM E-score": -0.0581}
{"sequence": "GCCGTAAC", "PBM E-score": 0.225}
{"sequence": "CGTACAAG", "PBM E-score": 0.442}
